Source: PubChem BioAssay AID1159580 (chemical genetic matrix, 2015)
“And” between values parts separate entries of the source, which are not always exact repeats. Equal entries are not always repeated. About 2,000 (36%) of roughly 5,500 compounds were called active. Another 18% or so got no clear call; they are omitted. Rule as the data show it: active = normalized growth mostly below about 0.91 (no sharp cut-off); inconclusive = no clear call, values can overlap the other calls; inactive = mostly above about 0.92. This is one part of the list.

Assay: chemical genetic growth profiling, strain panel (AID 1159580);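 also: tested at 20 µM; growth read once vehicle control cultures reached saturation at 30 °C; 1 = growth at the plate median or of vehicle wells; lower values mean less growth of the strain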
Conditions: growth OD

Measured: normalized growth

Cc1ncc(CNC(=O)N(CCCl)N=O)c(N)n1
inactive: S. cerevisiae deletion strains, locus YJR075W, strain HOC1, stronger effect = lower value 1.01 | S. cerevisiae deletion strains, locus YKL009W, strain mrt4, stronger effect = lower value 0.976 | S. cerevisiae deletion strains, locus YKL068W, stronger effect = lower value 1 | S. cerevisiae deletion strains, locus YKL085W, strain MDH1 (second series), stronger effect = lower value 0.996 | S. cerevisiae deletion strains, locus YKL085W, strain MDH1, stronger effect = lower value 0.996 | S. cerevisiae deletion strains, locus YKL160W, strain elf1, stronger effect = lower value 0.996 | S. cerevisiae deletion strains, locus YKL190W, strain CNB1, stronger effect = lower value 1.01 | S. cerevisiae deletion strains, locus YKR001C, strain vps1, stronger effect = lower value 0.974 | S. cerevisiae deletion strains, locus YKR026C, strain gcn3, stronger effect = lower value 1.02 | S. cerevisiae deletion strains, locus YKR091W, strain srl3, stronger effect = lower value 1 | S. cerevisiae deletion strains, locus YLL001W, strain dnm1, stronger effect = lower value 0.97 | S. cerevisiae deletion strains, locus YLL026W, stronger effect = lower value 1.01 | S. cerevisiae deletion strains, locus YLL041C, strain sdh2, stronger effect = lower value 1.01 | S. cerevisiae deletion strains, locus YLR027C, strain aat2, stronger effect = lower value 0.99 | S. cerevisiae deletion strains, locus YLR039C, strain RIC1, stronger effect = lower value 1.04 | S. cerevisiae deletion strains, locus YLR058C, strain SHM2, stronger effect = lower value 1.02 | S. cerevisiae deletion strains, locus YLR102C, strain apc9, stronger effect = lower value 0.983 | S. cerevisiae deletion strains, locus YLR113W, strain HOG1, stronger effect = lower value 0.982 | S. cerevisiae deletion strains, locus YLR221C, strain rsa3, stronger effect = lower value 1.03 | S. cerevisiae deletion strains, locus YLR258W, strain gsy2, stronger effect = lower value 1 | S. cerevisiae deletion strains, locus YLR262C, strain YPT6 (second series), stronger effect = lower value 1.07 | S. cerevisiae deletion strains, locus YLR262C, strain YPT6, stronger effect = lower value 1.03 | S. cerevisiae deletion strains, locus YLR268W, strain sec22, stronger effect = lower value 0.983 | S. cerevisiae deletion strains, locus YLR320W, strain mms22, stronger effect = lower value 1.03 | S. cerevisiae deletion strains, locus YLR330W, strain CHS5, stronger effect = lower value 1.02 | S. cerevisiae deletion strains, locus YLR342W, strain FKS1 (second series), stronger effect = lower value 1.01 | S. cerevisiae deletion strains, locus YLR342W, strain FKS1, stronger effect = lower value 1.02 | S. cerevisiae deletion strains, locus YLR357W, strain rsc2, stronger effect = lower value 1.02 | S. cerevisiae deletion strains, locus YLR370C, strain arc18, stronger effect = lower value 1.01 | S. cerevisiae deletion strains, locus YLR371W, strain rom2, stronger effect = lower value 0.981 | S. cerevisiae deletion strains, locus YLR384C, strain iki3, stronger effect = lower value 1.03 | S. cerevisiae deletion strains, locus YLR418C, strain cdc73, stronger effect = lower value 0.965 | S. cerevisiae deletion strains, locus YML016C, strain PPZ1, stronger effect = lower value 1.02 | S. cerevisiae deletion strains, locus YML120C, strain ndi1, stronger effect = lower value 0.991 | S. cerevisiae deletion strains, locus YML124C, strain tub3, stronger effect = lower value 0.989 | S. cerevisiae deletion strains, locus YMR058W, strain fet3, stronger effect = lower value 1.02 | S. cerevisiae deletion strains, locus YMR078C, strain ctf18, stronger effect = lower value 0.964 | S. cerevisiae deletion strains, locus YMR125W, strain sto1, stronger effect = lower value 1 | S. cerevisiae deletion strains, locus YMR129W, stronger effect = lower value 1.02 | S. cerevisiae deletion strains, locus YMR205C, strain PFK2, stronger effect = lower value 1.01 | S. cerevisiae deletion strains, locus YMR223W, strain ubp8, stronger effect = lower value 0.994 | S. cerevisiae deletion strains, locus YMR231W, strain pep5, stronger effect = lower value 1 | S. cerevisiae deletion strains, locus YMR263W, strain SAP30, stronger effect = lower value 1.01 | S. cerevisiae deletion strains, locus YMR307W, strain GAS1, stronger effect = lower value 0.992 and 1.01 | S. cerevisiae deletion strains, locus YNL067W, strain RPL9B, stronger effect = lower value 1.01 | S. cerevisiae deletion strains, locus YNL071W, strain lat1, stronger effect = lower value 1.01 | S. cerevisiae deletion strains, locus YNL128W, strain TEP1, stronger effect = lower value 1.01 and 1 | S. cerevisiae deletion strains, locus YNL153C, strain GIM3, stronger effect = lower value 1.02 and 0.991 | S. cerevisiae deletion strains, locus YNL175C, strain NOP13, stronger effect = lower value 0.997 | S. cerevisiae deletion strains, locus YNL183C, strain NPR1, stronger effect = lower value 0.913 | S. cerevisiae deletion strains, locus YNL197C, strain WHI3, stronger effect = lower value 0.999 | S. cerevisiae deletion strains, locus YNL209W, strain ssb2, stronger effect = lower value 0.992 | S. cerevisiae deletion strains, locus YNL224C, strain SQS1, stronger effect = lower value 1.01 | S. cerevisiae deletion strains, locus YNL233W, strain BNI4, stronger effect = lower value 1.01 | S. cerevisiae deletion strains, locus YNL248C, strain rpa49, stronger effect = lower value 1.02 | S. cerevisiae deletion strains, locus YNL250W, strain rad50, stronger effect = lower value 0.972 | S. cerevisiae deletion strains, locus YNL271C, strain bni1, stronger effect = lower value 0.979 | S. cerevisiae deletion strains, locus YNL298W, strain CLA4, stronger effect = lower value 0.996 | S. cerevisiae deletion strains, locus YNL307C, strain MCK1, stronger effect = lower value 1 | S. cerevisiae deletion strains, locus YNL322C, strain KRE1 (second series), stronger effect = lower value 0.937 | S. cerevisiae deletion strains, locus YNL322C, strain KRE1, stronger effect = lower value 1.01 | S. cerevisiae deletion strains, locus YNR049C, strain mso1, stronger effect = lower value 1.02 | S. cerevisiae deletion strains, locus YNR052C, strain pop2, stronger effect = lower value 0.983 | S. cerevisiae deletion strains, locus YOL006C, strain TOP1, stronger effect = lower value 1.02 | S. cerevisiae deletion strains, locus YOL012C, strain htz1 1.04 | S. cerevisiae deletion strains, locus YOL147C, strain pex11, stronger effect = lower value 0.978 | S. cerevisiae deletion strains, locus YOR001W, strain rrp6, stronger effect = lower value 1.03 | S. cerevisiae deletion strains, locus YOR061W, strain CKA2, stronger effect = lower value 1.02 | S. cerevisiae deletion strains, locus YOR069W, strain VPS5, stronger effect = lower value 1.02 | S. cerevisiae deletion strains, locus YOR070C, strain gyp1, stronger effect = lower value 1.03 | S. cerevisiae deletion strains, locus YOR080W, strain dia2, stronger effect = lower value 1.01 | S. cerevisiae deletion strains, locus YOR083W, strain WHI5 (second series), stronger effect = lower value 1.01 | S. cerevisiae deletion strains, locus YOR083W, strain WHI5, stronger effect = lower value 0.979 | S. cerevisiae deletion strains, locus YOR106W, strain vam3, stronger effect = lower value 0.959 | S. cerevisiae deletion strains, locus YOR136W, strain idh2, stronger effect = lower value 0.981 | S. cerevisiae deletion strains, locus YOR144C, strain elg1, stronger effect = lower value 0.978 | S. cerevisiae deletion strains, locus YOR184W, strain ser1, stronger effect = lower value 0.989 | S. cerevisiae deletion strains, locus YOR231W, strain MKK1, stronger effect = lower value 0.953 | S. cerevisiae deletion strains, locus YOR265W, strain rbl2, stronger effect = lower value 1.01 | S. cerevisiae deletion strains, locus YOR270C, strain vph1, stronger effect = lower value 1.03 | S. cerevisiae deletion strains, locus YOR290C, strain snf2, stronger effect = lower value 0.993 | S. cerevisiae deletion strains, locus YOR316C, strain cot1, stronger effect = lower value 0.99 | S. cerevisiae deletion strains, locus YPL051W, strain arl3, stronger effect = lower value 0.974 | S. cerevisiae deletion strains, locus YPL055C, strain LGE1, stronger effect = lower value 1.02 | S. cerevisiae deletion strains, locus YPL078C, strain atp4, stronger effect = lower value 0.98 | S. cerevisiae deletion strains, locus YPL106C, strain sse1, stronger effect = lower value 1.02 | S. cerevisiae deletion strains, locus YPL240C, strain hsp82, stronger effect = lower value 1.01 | S. cerevisiae deletion strains, locus YPL241C, strain CIN2, stronger effect = lower value 1.02 | S. cerevisiae deletion strains, locus YPL256C, strain CLN2, stronger effect = lower value 0.989 | S. cerevisiae deletion strains, locus YPR119W, strain clb2, stronger effect = lower value 0.978 | S. cerevisiae deletion strains, locus YPR141C, strain kar3, stronger effect = lower value 0.987 | S. cerevisiae deletion strains, locus YPR163C, strain tif3, stronger effect = lower value 0.98 | S. cerevisiae deletion strains, locus YPR167C, strain met16, stronger effect = lower value 0.982 | S. cerevisiae deletion strains, strain wtn01, stronger effect = lower value 0.987 | S. cerevisiae strains, strain wild type, stronger effect = lower value 1.01
active: S. cerevisiae deletion strains, locus YML032C, strain rad52, stronger effect = lower value 0.903
